Screen size: about 340,000 compounds; about 2,100 (0.62%) were called active.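 How the source made its calls: active means first-screen hits whose inhibition reached a set limit at any dose in the follow-up dose series; inconclusive means inhibition above the set first-screen limit but never retested; inactive means the rest.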 The list is a sample of the results. Measured potencies and affinities stand elsewhere.
What follows are compounds tested against Rac GTPase-activating protein 1 (Homo sapiens) (UniProt Q9H0H5) (assay: blockers of MgcRacGAP-driven Rac1 GTP hydrolysis – biochemical, ADP Hunter fluorescence, primary and confirmatory, confirmation (AID 624330;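 further: fluorescence reports GDP produced by GAP-driven GTP hydrolysis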)). Conditions: MgcRacGAP-stimulated Rac1 GTP hydrolysis, at 30 µM, hits give high values, GST-tagged Rac1 F28L mutant substrate.
Sequence of Rac GTPase-activating protein 1 (Homo sapiens) (Q9H0H5 whole entry, looked up): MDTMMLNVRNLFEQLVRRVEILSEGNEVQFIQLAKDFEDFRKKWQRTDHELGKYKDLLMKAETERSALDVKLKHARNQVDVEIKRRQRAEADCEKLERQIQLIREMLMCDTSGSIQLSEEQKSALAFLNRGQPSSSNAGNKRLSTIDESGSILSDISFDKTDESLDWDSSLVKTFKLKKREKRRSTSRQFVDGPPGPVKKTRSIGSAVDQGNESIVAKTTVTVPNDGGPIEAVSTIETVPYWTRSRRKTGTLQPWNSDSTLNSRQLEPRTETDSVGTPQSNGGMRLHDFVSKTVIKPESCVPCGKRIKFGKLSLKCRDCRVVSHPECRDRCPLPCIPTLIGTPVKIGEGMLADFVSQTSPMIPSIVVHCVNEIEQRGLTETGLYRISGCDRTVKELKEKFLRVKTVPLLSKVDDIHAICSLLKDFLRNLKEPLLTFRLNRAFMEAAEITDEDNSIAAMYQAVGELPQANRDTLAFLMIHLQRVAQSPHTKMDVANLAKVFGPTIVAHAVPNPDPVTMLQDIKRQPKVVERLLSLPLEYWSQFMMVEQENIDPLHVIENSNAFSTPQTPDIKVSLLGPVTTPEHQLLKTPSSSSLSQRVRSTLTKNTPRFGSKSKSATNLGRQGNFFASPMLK

inhibition, inactive:
O=C(NCc1ccco1)C1CCCN(c2nnc(-n3cccc3)s2)C1 (configuration not stated) 14.7%, C=CCn1c(SCC(=O)NC2(C)CCS(=O)(=O)C2)nc2ccccc21 (configuration not stated) 1.26%, Cn1c(N)c(C(=O)CSc2nc3ccccc3n2-c2ccccc2)c(=O)n(C)c1=O 4.85%, CCOC(=O)CNC(=O)C1c2ccccc2Oc2ccccc21 3.51%, Cc1csc(NC(=O)c2ccncc2)n1 7.69%, Cc1cc(=O)[nH]c(SCC(=O)Nc2ccccc2[N+](=O)[O-])n1 6.16%, CC(=O)N(C)c1ccc(N=Nc2ccc3ncccc3c2)cc1 -1.54%, COc1ccc(/C=N/NC(=O)c2sc3nc(C)cc(C)c3c2N)cc1 9.68%, O=C(O)C1Nc2c(C(F)(F)F)ccc(Cl)c2C2C=CCC12 (configuration not stated) -3.26%, CC(C)C1Nc2c(O)cc(Cl)c([N+](=O)[O-])c2C2C=CCC21 (configuration not stated) 11.3%, CCCCn1nc(C(=O)N(CC(C)C)c2c(N)n(CCCC)c(=O)[nH]c2=O)c2ccccc2c1=O 9.52%, COc1ccccc1-c1nnc(SCC(=O)NC2CCS(=O)(=O)C2)n1N (configuration not stated) 8.87%, Cc1cnc(C(=O)Oc2c(C)ccc(C)c2C)cn1 -0.23%, Cc1cnc(C(=O)OCC(=O)c2ccc(-c3ccccc3)cc2)cn1 -1.23%, Cc1ccc(S(=O)(=O)N2CCC(C(=O)NCCc3ccccc3)CC2)cc1 2.72%, CSCCC(NC(=O)c1ccccc1Cl)C(=O)NNC(=O)c1ccncc1 (configuration not stated) 7.49%, c1ccc(Cn2cc(-c3ccccc3)cn2)cc1 6.79%, COc1ccc(C(C#N)=C2C=CC(=NO)C(C)=C2Cl)cc1 21.7%, COc1ccc(C(C#N)=C2C=C(Cl)C(=NO)C=C2Cl)cc1 -1.89%, CC(C)c1ccc(NC(=O)CN2CCN(c3ccccn3)CC2)cc1 7.53%, CC(=O)Nc1ccc(NC(=O)CN2CCN(c3ccccn3)CC2)cc1 6.59%, O=C(CN1CCN(c2ccccn2)CC1)Nc1ccccc1 -4.1%, COC(=O)c1ccc(NC(=O)CN2CCN(c3ccccn3)CC2)cc1 2.35%, CN1CCN(C(=O)c2cnn3c(C(F)(F)F)cc(-c4ccc5c(c4)OCO5)nc23)CC1 9.9%, O=c1[nH]c2c(s1)C(c1ccc(O)cc1)C1C3CCC(C3)C1S2 (configuration not stated) 11.5%, C[C@H](NC(=O)[C@H](Cc1ccccc1)n1c(=O)[nH]c2ccccc2c1=O)C(=O)N1CCC[C@H]1C(=O)O -3.53%, COc1ccc(CCN2C(=O)c3cccnc3C2=O)cc1OC 12.5%, O=C1C=C(NCCc2cc(Br)c(O)c(Br)c2)C(=O)c2ncccc21 9.18%, CCOC(=O)C1CCN(C(=O)C2CCN(C(=O)c3ccc([N+](=O)[O-])cc3)CC2)CC1 12%, CCOC(=O)c1ccc(-n2c(=S)sc3c(=O)[nH]c(C)nc32)cc1 16.1%, C=CCNC(=O)C(=O)N/N=C/c1cccc(Br)c1 5.98%, O=C(O)c1ccccc1-c1c2cc(I)c(=O)c(I)c-2oc2c(I)c(O)c(I)cc12 28.3%, O=c1ccc2c(-c3ccccc3S(=O)(=O)O)c3ccc(O)c(O)c3oc-2c1O 42.2%, O=C(NCc1ccccc1)c1onc(CS(=O)(=O)c2ccccn2)c1C(=O)NCc1ccccc1 -5.99%, NC(=O)C(c1ccc(Cl)cc1)c1ccc(Sc2ccc(Cl)cc2)nn1 (configuration not stated) 11.6%, Nc1cccc(C(=O)Nc2cccc3ncccc23)c1 -7.17%, C=CC(=O)N1C/C(=C/c2ccccc2)C(=O)/C(=C\c2ccccc2)C1 26.6%, CCN(CC)CCC(=O)N1c2ccccc2Sc2ccc(Cl)cc21 2.76%, C=CC(=O)N1C/C(=C/c2ccc(F)cc2)C(=O)/C(=C\c2ccc(F)cc2)C1 13.1%, O=C(/C=C/c1ccc(Cl)c(Cl)c1)N1CCOCC1 -0.69%, C=CC(=O)N1C/C(=C/c2ccc(Cl)cc2)C(=O)/C(=C\c2ccc(Cl)cc2)C1 13.6%, O=C(CCC(=O)N1CCOCC1)Nc1ccc(Cl)c(Cl)c1 5.89%, O=C1/C(=C/c2ccccc2)CN(C(=O)CCN2CCOCC2)C/C1=C\c1ccccc1 27.7%, CCOC(=O)N1C/C(=C\c2ccccc2)C(=O)/C(=C/c2ccccc2)C1 12.1%, O=C(Nc1ccc(N2CCOCC2)cc1)c1ccc(Cl)c(S(=O)(=O)N2CCCCC2)c1 0.26%, CC1CC(=O)C2=C(C1)Nc1nc3ccccc3n1C2c1cccnc1 (configuration not stated) 6.35%, O=C(COc1cccc2cccnc12)Nc1cccc(S(=O)(=O)N2CCCC2)c1 7.88%, CCCCCCc1ccc(N2C[C@H](Cc3ccccc3)[C@@H](CC(=O)Nc3ccccc3)C2=O)cc1 3.37%, COc1cc(OC)c(N(C)C(=O)c2cn(C)c(=O)c3cc(OC)c(OC)cc23)cc1Cl 9.25%, COC(=O)c1ccc(CNC(=O)C2CCC(=O)N(CCN3CCOCC3)C2)cc1 (configuration not stated) 6.54%, CCOC(=O)N1CCC(Nc2c([N+](=O)[O-])cc(C(=O)O)cc2[N+](=O)[O-])CC1 9.55%, Cc1ccc(NC(=O)COC(=O)COc2cccc3c2OC(C)(C)C3)cc1S(=O)(=O)N1CCOCC1 5.48%, CC1=C(C(=O)N(C)C)CC(CC(=O)NCCN2CCOCC2)C(=O)N1CCC1=CCCCC1 (configuration not stated) 19.4%, COc1ccc(OC(=O)N2C/C(=C/c3ccccc3)C(=O)/C(=C\c3ccccc3)C2)cc1 -4.51%, O=C1/C(=C\c2ccccc2)CCC/C1=C/c1ccccc1 -6.55%, CCOC(=O)C1(C)C=C(Nc2ccc(C)cc2)C(=O)N1c1ccc(C)cc1 (configuration not stated) 1.9%, CCOC(=O)C1(C)C=C(Nc2ccc(NC(C)=O)cc2)C(=O)N1c1ccc(NC(C)=O)cc1 (configuration not stated) 4.87%, CC(C)N1C(=O)c2ccccc2C1C(=O)NCCc1ccccc1 (configuration not stated) 3.65%, COCC(=O)N(Cc1cc2cccc(C)c2[nH]c1=O)c1ccccc1 2.29%, CCOc1ccc(OCCC(=O)OCC(=O)c2c(N)n(CC(C)C)c(=O)n(C)c2=O)cc1 15%, Cc1cc(C)c2c(c1)NC(c1cc3c(cc1Br)OCO3)C1CC=CC21 (configuration not stated) -0.13%, O=C(O)C1Nc2c(Cl)cc(Cl)c(Cl)c2C2C=CCC12 (configuration not stated) 17.2%, CC1Cc2cc(S(=O)(=O)N3CCC(C(=O)N(C)Cc4ccccc4)CC3)ccc2N1C(=O)C1CC1 (configuration not stated) 8.31%, Fc1ccc(-n2cc(CNCCc3ccncc3)c(-c3ccccc3Cl)n2)cc1 1.7%, CCOc1ccc(OCC(=O)Nc2cc(Cl)ccc2-n2cncn2)cc1 20.4%, CCN(C(=O)COC(=O)CCCc1c[nH]c2ccccc12)c1c(N)n(Cc2ccccc2)c(=O)[nH]c1=O -4.19%, O=c1oc2ccc(Cl)cc2nc1/C=C(\O)c1cccs1 19.2%, Cc1ccc2oc(=O)c(/C=C(\O)c3ccco3)nc2c1 18.2%, Cc1ccc2oc(=O)c(/C=C(\O)c3cccs3)nc2c1 15.8%, O=c1oc2ccc(Cl)cc2nc1/C=C(\O)c1ccco1 25%, CN(CCO)c1cc(NCCCN2CCC(Cc3ccccc3)CC2)c2nonc2c1[N+](=O)[O-] 4.68%, O=C(Nc1ccc(NC(=O)c2ccc(Cl)cc2Cl)cc1)c1ccc2c(c1)OCO2 5.16%, Cc1ccc(C(=O)Nc2ccncc2)cc1[N+](=O)[O-] 10.1%, O=C(Nc1ccncc1)c1ccc(Cl)c(Cl)c1 4.24%, Cc1ccc(NC(=O)c2ccc(-n3cccn3)c([N+](=O)[O-])c2)cc1 6.01%, COc1ccc(N(C(=O)/C=C/c2ccccc2)C2=CC3CCC(C2)N3C)cc1 (configuration not stated) 1.64%, COc1cc2[nH]c(C(=O)N3CCC(Cc4ccccc4)CC3)cc2c(OC)c1OC 4.96%, Cc1ccc(-n2nc(C)c3c2OC(N)=C(C#N)C3c2ccc(F)cc2)cc1 (configuration not stated) 6.17%, Cc1c(C(=O)N/N=C/c2cccs2)nc2ccccn12 4.8%, CC(C)(C)N1C(=O)c2ccc(C(=O)Nc3cc(C(=O)O)cc(C(=O)O)c3)cc2C1=O 13.1%, Cc1cc(N)ccc1NC(=O)c1ccccc1 6.01%, Cc1ccc(C(=O)Nc2ccc(O)cc2C(=O)O)cc1 14.9%, CCN1C(=O)c2ccc(C(=O)Nc3c(C)cc(C)cc3C)cc2C1=O -2.89%, CC(C)CN1C(=O)c2ccc(C(=O)Nc3ccc(O)cc3C(=O)O)cc2C1=O 15.1%, CC(C)(C)N1C(=O)c2ccc(C(=O)Nc3ccc(C(=O)O)cc3)cc2C1=O 1.96%, Cc1ccc(N2C(=O)c3ccc(C(=O)N4CCOCC4)cc3C2=O)cc1C -11.3%, O=C(COC(=O)c1ccc(O)cc1O)c1ccc(Cl)cc1 2.91%, CCCOP(=O)(c1ccc(N(C)C)cc1)C(O)c1ccccc1OC (configuration not stated) 4.57%, Nc1cc2c(cc1Cl)-c1ccc(Cl)cc1C2=O 3.85%, Nc1ccc2c(c1)C(=O)c1ccccc1-2 18.2%, Nc1ccc2c(c1)C(=O)c1ccc(N)cc1-2 22.8%, Nc1ccc2c(c1)C(=O)c1cc(Cl)c(Cl)cc1-2 7.4%

From PubChem BioAssay AID624330 (Southern Research Specialized Biocontainment Screening …, 2012)
